Assay outcomes: PubChem, National Center for Advancing Translational Sciences (NCATS)
FBPA coupling cs: qHTS Assay for Inhibitors of Fructose-1,6-bisphosphate Aldolase from Giardia Lamblia: Coupling assay counterscreen. 290,000 compounds, 0.67% hits. activity change, negative = inhibition, % at 58.2 µM, hits read low. coupling enzyme system counterscreen, AmpLite Red fluorescence. AID 2472, 2010; in the data active = activity change below about -30%
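Fluorescence at 525 nm excitation and 598 nm emission measured inhibition of the coupled detection system without aldolase. Compounds (at 57.5 uM final) were preincubated 10 min at room temperature with coupling enzyme reagent before a 20 min substrate/AmpLite Red step.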
Tau FP inhib: qHTS for Inhibitors of Tau Fibril Formation, Fluorescence Polarization. Potency, µM (doses to about 57.7 µM), without a hit: at the top dose activity, negative = inhibition, actives largely listed as inhibitors. 280,000 compounds, 0.39% hits. Microtubule-associated protein tau (Homo sapiens), P10636. K18 P301L tau heparin fibrillization, Alexa594 FP, 6 h. AID 1468, 2008; also: potency is read from the fitted curve at half-maximal effect; nearly all actives have a fitted effect of over 55% in size
Target sequence (P10636 561-689 P618L limits assumed): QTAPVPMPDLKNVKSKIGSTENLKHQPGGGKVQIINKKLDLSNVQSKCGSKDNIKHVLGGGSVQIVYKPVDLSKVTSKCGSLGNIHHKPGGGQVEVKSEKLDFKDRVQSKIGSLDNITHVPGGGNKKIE
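K18 P301L tau (15 uM unlabeled/0.24 uM Alexa 594-labeled, final) + compound + heparin 20 uM final; 100 mM NaOAc pH 7; 6 hr 37 C; ThT 30 uM final added, 1 hr RT; FP ex 555/em 632 nm.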
Tau fluor counter: Counterscreen qHTS for Inhibitors of Tau Fibril Formation, Fluorescence Polarization; 280,000 compounds, 0.93% hits; Potency, µM (top dose mostly 57.7 µM), inactives show at the highest dose activity change, negative = decrease; tau K18 P301L Alexa594 fluorescence, heparin fibrillization; also: potency is read from the fitted curve at half-maximal effect; nearly all actives have a fitted effect of over 55% in size
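Human K18 P301L tau (15 uM unlabeled plus 0.24 uM Alexa 594-labeled, final) in 100 mM sodium acetate pH 7 was mixed with compound and 20 uM heparin and incubated 6 hr at 37 C.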
USP1-UAF1 inh: Inhibitors of USP1/UAF1: Primary Screen; Ubiquitin carboxyl-terminal hydrolase 1 (Homo sapiens), O94782; recombinant USP1/UAF1, Ub-Rhodamine cleavage fluorescence; Potency, µM (top dose mostly 57.1 µM), for the others: at the highest dose activity change, negative = inhibition, actives largely listed as inhibitors; 390,000 compounds, 0.23% hits; AID 743255, 2014; also: potency is read from the fitted curve at half-maximal effect; nearly all actives have a fitted effect of over 60% in size
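USP1/UAF1 complex (1 nM) preincubated 15 min at room temperature with compound, then Ub-Rho substrate (150 nM final) added. Kinetic fluorescence at 480/540 nm over 6 reads at 60 s intervals; 50 mM HEPES pH 7.8, 0.5 mM EDTA, 0.1 mg/ml BSA, 1 mM TCEP, 0.01% Tween-20.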
Tau fibril ThT: qHTS for Inhibitors of Tau Fibril Formation, Thioflavin T Binding; Microtubule-associated protein tau (Homo sapiens), P10636; recombinant tau K18 P301L (four-repeat tau fragment), heparin-induced fibrillization, ThT fluorescence; Potency, µM (doses to about 57.4 µM), for inactives: at the highest dose activity, negative = inhibition, most hits filed as inhibitors; 270,000 compounds, 2.1% hits; AID 1460, 2008; also: potency is read from the fitted curve at half-maximal effect; nearly all actives have a fitted effect of over 55% in size
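K18 P301L tau (15 uM + 0.24 uM Alexa 594-tagged), heparin 20 uM, NaOAc pH 7, 6 h 37 C; ThT 30 uM, 1 h RT, ex 450/em 510 nm.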
The depositor's hits bear a star; [ ] = remark or other dose. In the library only some 2.3% were active in any assay of this set; here they are far more common. Unless noted, calls follow the shape of the dose curve; as a rule, active = well fitted curve in the direction sought with a large enough effect; inconclusive = small, poorly fitted or top-dose-only effect, or another doubt; inactive = no such curve, though single readings can be large; an effect the other way counts as inactive or inconclusive. % is scaled to controls: 0 for no effect and ±100 for the full control effect.

O=C(Nc1ccc(Cl)cc1)Nc1ccc(N2CCOCC2)cc1 was read as FBPA coupling cs 0, Tau FP inhib 14%, Tau fluor counter inconclusive, USP1-UAF1 inh -12% and Tau fibril ThT inconclusive.
Screening Oc1cccc(NC(=S)N=Nc2c(O)[nH]c3ccc(Br)cc23)c1 returned FBPA coupling cs 1, Tau FP inhib -2%, Tau fluor counter 11µM*[quencher], USP1-UAF1 inh -7% and Tau fibril ThT 6.3µM*.
`O=C1C(Cl)=C(Nc2ccc(O)cc2)C(=O)c2ccccc21` gave FBPA coupling cs -26, Tau FP inhib 3.5µM*, Tau fluor counter 2µM*[quencher], USP1-UAF1 inh -24% and Tau fibril ThT 2µM*.
COC(=O)c1ccc(-c2noc(CN(C)CCC3CCCCO3)n2)cc1 (centres undefined) was read as FBPA coupling cs -55*, Tau FP inhib -82%, Tau fluor counter -45%, USP1-UAF1 inh -15% and Tau fibril ThT 11µM*.
Cc1cc(C)c2c(=O)cc(C(=O)Nc3nc4ccc(F)cc4s3)oc2c1 was read as Tau FP inhib -3%, Tau fluor counter -5%, USP1-UAF1 inh -5% and Tau fibril ThT -14%.
For O=C1/C(=C/Nc2cccc([N+](=O)[O-])c2)CCc2ccccc21 the results were FBPA coupling cs -9, Tau FP inhib 9%, Tau fluor counter inconclusive, USP1-UAF1 inh -26% and Tau fibril ThT 14µM*.
C[C@@H]1C[C@@H]([C@@H](C)CC2CC(=O)NC(=O)C2)C(=O)[C@@H](C)C1 was read as FBPA coupling cs 2, Tau FP inhib -2%, Tau fluor counter -2% and Tau fibril ThT 1%.
Screening CC1CCN(S(=O)(=O)c2ccc3c(ccc(=O)n3CC(=O)NCc3ccccc3Cl)c2)CC1 returned Tau FP inhib 9%, Tau fluor counter -25%, USP1-UAF1 inh -24% and Tau fibril ThT -1%.
N#Cc1cccc(N=c2ssnc2Cl)c1 was read as FBPA coupling cs 4, Tau FP inhib inconclusive, Tau fluor counter -18%, USP1-UAF1 inh inconclusive and Tau fibril ThT 11µM*.
`Nc1ccccc1N=c1ssnc1Cl` gave FBPA coupling cs -2, Tau FP inhib inconclusive, Tau fluor counter -30%, USP1-UAF1 inh -24% and Tau fibril ThT 22µM*.
Screening O=C1CC2(CCN(C(=O)c3c(F)cccc3F)CC2)Oc2ccccc21 returned USP1-UAF1 inh -6%.
CCc1ccc(NC(=O)c2ccc(NC(=O)C3CCCO3)cc2)cc1 (centres undefined) was read as FBPA coupling cs -1 and USP1-UAF1 inh -3%.
Cc1c(Cl)cccc1N1CC(c2nc3ccccc3n2Cc2ccccc2F)CC1=O (centres undefined) was read as Tau FP inhib 2%, Tau fluor counter -19%, USP1-UAF1 inh -11% and Tau fibril ThT -18%.
Screening CCOc1ccc(Br)cc1C1=NN(C(C)=O)C(c2ccc([N+](=O)[O-])s2)O1 (centres undefined) returned FBPA coupling cs -4 and USP1-UAF1 inh 22µM*.
For Cc1ccccc1OCC(=O)NCC(=O)N/N=C/c1cccc([N+](=O)[O-])c1 the results were FBPA coupling cs -2, Tau FP inhib 2%, Tau fluor counter -2% and Tau fibril ThT -12%.
CC(C)(C)c1ccc(C2C3=C(CCCC3=O)NC3=C2C(=O)c2ccccc23)cc1 (centres undefined) was read as FBPA coupling cs -1, Tau FP inhib 11%, Tau fluor counter inconclusive, USP1-UAF1 inh -23% and Tau fibril ThT inconclusive.
Cc1ccccc1-n1ccnc1SCC(=O)Nc1cccc(S(=O)(=O)NC2=NCCC2)c1 was read as USP1-UAF1 inh -8%.
For O=C(Nc1ccc(Cl)cc1)Nc1ccc(Cl)c(Cl)c1 the results were USP1-UAF1 inh -8%.
`CN(C)c1ccc2nc3c(=O)[nH]c(=O)nc-3n(CC(O)C(O)C(O)CO)c2c1` (centres undefined) gave FBPA coupling cs -11 and USP1-UAF1 inh 28µM*.
For COc1c(O)c(O)cc2c1oc1c3ccccc3oc(=O)c21 the results were FBPA coupling cs -14, Tau FP inhib inconclusive, Tau fluor counter 10µM*[quencher] and Tau fibril ThT 7.9µM*.
`Cc1cc(NC(=O)C2CC(=O)N(c3ccc(Cl)cc3)C2)no1` (centres undefined) gave FBPA coupling cs 2 and USP1-UAF1 inh -10%.
Screening CCOC(=O)c1ccc(NC(=O)Nc2cc3c(cc2N2CCCC2)n(C)c(=O)n3C)cc1 returned Tau FP inhib 12%, Tau fluor counter 14µM*[quencher], USP1-UAF1 inh -20% and Tau fibril ThT inconclusive.
Nc1c(C(=O)c2ccccc2)sc2snc(SCC(=O)c3ccccc3)c12 was read as FBPA coupling cs 5, Tau FP inhib inconclusive, Tau fluor counter inconclusive, USP1-UAF1 inh -10% and Tau fibril ThT 7.9µM*.
Screening Oc1ccccc1-c1nc2c3ccccc3c3ccccc3c2[nH]1 returned FBPA coupling cs -47*, Tau FP inhib -5%, Tau fluor counter 10µM*[quencher], USP1-UAF1 inh -17% and Tau fibril ThT inconclusive.
OC[C@@H]1[C@@H](c2ccc(F)cc2)C(c2ccccc2)=NN1c1ccccc1 was read as FBPA coupling cs -3, Tau FP inhib 13%[81.3 µM], Tau fluor counter 16µM*[quencher], USP1-UAF1 inh -33% and Tau fibril ThT inconclusive.
For O=C(NCCSc1c[nH]c2ccccc12)c1ccccc1Cl the results were Tau FP inhib 7%, Tau fluor counter inconclusive, USP1-UAF1 inh -12% and Tau fibril ThT -16%.
CC(=O)c1ccc(-c2ccc(C(=O)NCC3CCCO3)o2)cc1 (centres undefined) was read as USP1-UAF1 inh -2%.
`Cc1ccc(S(=O)(=O)NCC2CCC(C(=O)N(C)Cc3ccccc3)CC2)cc1` (centres undefined) gave Tau FP inhib -9%, Tau fluor counter -15%, USP1-UAF1 inh -12% and Tau fibril ThT -18%.
For N#Cc1cnc(Oc2ccc(Cl)cc2)nc1N the results were FBPA coupling cs 2 and USP1-UAF1 inh -15%.
For CCN(CC)CC(=O)Nc1ccc2c(c1)Nc1ccccc1CC2 the results were FBPA coupling cs -8, Tau FP inhib 4%, Tau fluor counter 16µM*[quencher], USP1-UAF1 inh -20% and Tau fibril ThT inconclusive.
